Screening results deposited in PubChem by National Center for Advancing Translational Sciences (NCATS).
Shown are actives, neighbours in structure and some others; about 2.8% of the full set was active somewhere.
POLH inh = blocks human DNA polymerase eta activity; Potency, µM (top dose mostly 114 µM), for inactives: at the highest dose activity change, negative = inhibition, actives largely listed as inhibitors; recombinant Pol eta, fluorescent DNA replication assay; AID 588591; Q9Y253; 390,000 tested, 1.2% active; also: potency is read from the fitted curve at half-maximal effect; % is scaled to controls: 0 for no effect and ±100 for the full control effect
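Fluorescent replication assay: 50 nM final substrate added after a 15 min room-temperature compound preincubation with 10 nM enzyme. Signal taken at 0 min and again at 10 min.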
POLB inh = DNA polymerase beta (human) inhibition; P06746; Pol beta primer extension/strand displacement, fluorescence kinetic; Potency, µM (top dose mostly 114 µM), inactives show at the highest dose activity change, negative = inhibition, actives largely listed as inhibitors; 340,000 tested, 1.3% active; also: potency is read from the fitted curve at half-maximal effect; % is scaled to controls: 0 for no effect and ±100 for the full control effect
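Pol beta (10 nM) was preincubated with compound for 15 min at room temperature. The reaction was then started with 50 nM substrate and read immediately and after a further 10 min at room temperature.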
PI5P4Ka inh = PI5P4K alpha (human) kinase inhibition | max response, % | PI5P4Kalpha enzyme, ADP-Glo luminescence, 60 min; stronger effect = lower value | 330,000 tested, 1.2% active; active = max response of -50% or lower; inconclusive = between -30% and -50%; inactive = -30% or higher; also: value at the top dose of about 77 µM; % is scaled to controls: 0 for no effect and ±100 for the full control effect
Target sequence (P48426 whole entry, looked up): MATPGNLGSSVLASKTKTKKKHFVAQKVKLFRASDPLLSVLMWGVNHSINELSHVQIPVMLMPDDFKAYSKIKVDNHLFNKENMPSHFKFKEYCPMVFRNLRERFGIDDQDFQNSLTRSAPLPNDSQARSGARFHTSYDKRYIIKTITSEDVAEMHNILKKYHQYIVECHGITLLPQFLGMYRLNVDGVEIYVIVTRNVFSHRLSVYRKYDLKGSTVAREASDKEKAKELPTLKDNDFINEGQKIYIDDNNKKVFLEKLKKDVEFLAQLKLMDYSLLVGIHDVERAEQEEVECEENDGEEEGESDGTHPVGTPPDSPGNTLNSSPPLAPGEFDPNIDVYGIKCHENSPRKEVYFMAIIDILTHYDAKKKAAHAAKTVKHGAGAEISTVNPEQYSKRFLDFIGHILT
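Reactions run in 0.038 M HEPES pH 7.4, 0.28 mM EGTA, 0.1% CHAPS and 5% DMSO, with PI5P4Kalpha, substrate, compound and 5 microM ATP final, one hour at room temperature. Readout is ADP-Glo luminescence.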
Pol iota inh = inhibitors of human DNA polymerase iota. Pol iota fluorescent replication assay, 10 min. Potency, µM (highest dose often 115 µM), for inactives: top-dose activity, negative = inhibition, most hits filed as inhibitors. 390,000 tested, 1% active. AID 588590; also: potency is read from the fitted curve at half-maximal effect
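Fluorescent replication assay read twice, at 0 min and 10 min after adding 50 nM (final) substrate. Enzyme (10 nM) and compounds were first incubated 15 min at room temperature; enzyme-free buffer wells were negative controls.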
POLK inh = inhibitors of human DNA polymerase kappa. Q9UBT6. purified Pol kappa, fluorescent DNA synthesis assay, 10 min. Potency, µM (top dose mostly 107 µM), without a hit: at the highest dose activity, negative = inhibition, actives largely listed as inhibitors. 400,000 tested, 0.53% active; also: potency is read from the fitted curve at half-maximal effect; % is scaled to controls: 0 for no effect and ±100 for the full control effect
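Kinetic fluorescence screen: compound preincubated 15 min RT with 10 nM enzyme; 50 nM substrate (final) initiates; reads at 0/10 min.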
WRN inhibitor = inhibitors of human WRN helicase | WRN helicase unwinding, fluorescent forked duplex, kinetic | Potency, µM (series often up to 114 µM), for inactives: top-dose activity change, negative = inhibition, actives largely listed as inhibitors | AID 651768 | Q14191 | 360,000 tested, 0.46% active; also: potency is read from the fitted curve at half-maximal effect; % is scaled to controls: 0 for no effect and ±100 for the full control effect; nearly all actives have a fitted effect of over 55% in size
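Fluorescence dequenching readout, ex 525 nm/em 598 nm, kinetic mode: forked duplex DNA (100 nM final) with adjacent fluorophore and quencher unwound by WRN (20 nM final) with 2 mM ATP. Compound preincubation 15 min, room temperature.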
Active calls of the source: *; ! = not confirmed by another sample; [ ] = another dose, or the depositor's remark. Unless noted, calls follow the shape of the dose curve; as a rule, active = well fitted curve in the direction sought with a large enough effect; inconclusive = small, poorly fitted or top-dose-only effect, or another doubt; inactive = no such curve, though single readings can be large; an effect the other way counts as inactive or inconclusive.

CN(C)c1ccc(C=C(C#N)C#N)cc1 was read as POLH inh -7%, POLB inh -15%, PI5P4Ka inh -1, Pol iota inh 6%, POLK inh -4% and WRN inhibitor -7%.
Screening O=C(Nc1cc[c]([Sb](=[O])([OH])[OH])cc1)c1ccccc1 returned Pol iota inh inconclusive and POLK inh 6.3µM*.
`O=C1OC(c2cc(I)c(O)c(I)c2)(c2cc(I)c(O)c(I)c2)c2ccccc21` gave POLK inh 3.5µM*.
Cn1c(O)c(/C=C/C=Nc2ccccc2)c(=O)n(C)c1=S was read as POLH inh inconclusive, POLB inh 25µM*, PI5P4Ka inh -30, Pol iota inh 79µM*, POLK inh inconclusive and WRN inhibitor 32µM*.
`CC1CC(C)C(=O)[C@H](C(O)CC2CC(=O)NC(=O)C2)C1` (stereo not given in full) gave POLK inh 0%[60.1 µM].
`CCOc1ccc(N2C(=O)/C(=C/c3ccco3)C(=O)NC2=S)cc1` gave POLH inh -101%, POLB inh 13µM*, PI5P4Ka inh -82*, Pol iota inh -96%, POLK inh 1.6µM* and WRN inhibitor 11µM*.
For O=C(O[C@@H]1Cc2c(O)cc(O)cc2O[C@@H]1c1cc(O)c(O)c(O)c1)c1cc(O)c(O)c(O)c1 the results were POLB inh 0.45µM*.
For COc1nnc(-c2ccc(N3CCCCC3)c(NC(=O)c3ccc(Cl)cc3)c2)c2ccccc12 the results were POLH inh -15%, POLB inh -2%, Pol iota inh 41% and POLK inh -19%.
Screening N.N.N.N.N.N.N.N.N.N.N.N.N.N.O.O.[Cl-].[Cl-].[Cl-].[Cl-].[Cl-].[Cl-].[Ru].[Ru].[Ru] returned POLH inh 25µM*, POLB inh 5.6µM* and Pol iota inh 8.9µM*.
For C=C(C)[C@H]1C2C(=O)O[C@H]1[C@H]1OC(=O)[C@@]34O[C@@H]3C[C@]2(O)[C@@]14C the results were POLK inh 3%[19.4 µM].
`O=C(NC1(C(F)(F)F)Oc2ccccc2O1)N1CCC2(CC1)OCCO2` gave POLH inh -17%, POLB inh -2%, Pol iota inh inconclusive, POLK inh -44% and WRN inhibitor -2%.
For CN(C)C1C(=O)C(C(N)=O)=C(O)C2(O)C(=O)C3=C(O)c4c(O)cccc4C(C)(O)C3CC12 (stereo not given) the results were POLH inh -7%, POLB inh 3.2µM*, PI5P4Ka inh -9, Pol iota inh inconclusive, POLK inh inconclusive and WRN inhibitor -3%.
`CC(=O)O.CC(=O)O.[Cd]` gave POLK inh 10µM*.
Screening CCN(CC)C(=O)N[C@H]1C=C2c3cccc4[nH]cc(c34)C[C@@H]2N(C)C1 returned POLK inh -16%[12 µM].
For CN(C)[C@@H]1C(=O)C(C(N)=O)=C(O)[C@@]2(O)C(=O)C3=C(O)c4c(O)ccc(Cl)c4[C@@](C)(O)C3C[C@@H]12 (stereo not given in full) the results were POLH inh -13%, POLB inh inconclusive, PI5P4Ka inh inconclusive, Pol iota inh inconclusive, POLK inh 79µM* and WRN inhibitor -9%[57.1 µM].
CC(C)CC(=O)Nc1ccc(C(=O)Cn2c(=O)oc3ccccc32)cc1 was read as POLH inh 0%, POLB inh 20µM*, PI5P4Ka inh -16, Pol iota inh inconclusive, POLK inh -7% and WRN inhibitor 4%.
For CC1=NN(c2ccccc2)C(=O)C1/C=C1/C(=O)NC(=O)N(c2cccc(C)c2)C1=O (stereo not given) the results were POLB inh 19%.
Screening O=C(O)C(NC(=O)c1ccccc1)=C(Cl)Cl returned POLH inh 0%, PI5P4Ka inh 13, Pol iota inh inconclusive, POLK inh -5% and WRN inhibitor -5%.
For COc1ccc2c(c1)[C@@]13CCCCC1[C@@H](C2)N(C)CC3 (stereo not given in full) the results were POLK inh -2%[60.1 µM].
`CCC1CN2CCC1CC2C(O)c1ccnc2ccccc12` (stereo not given) gave POLK inh -9%[19.4 µM].
For CCOC(=O)N1C(C)CN(/[N+]([O-])=N/Oc2ccc([N+](=O)[O-])cc2[N+](=O)[O-])CC1C (stereo not given) the results were Pol iota inh inconclusive and POLK inh 4%.
Screening CCN(N=O)[C@@H](Cc1ccccc1)CN(N=O)[C@@H](Cc1ccccc1)CN(C)N=O returned POLH inh -8%, POLB inh inconclusive, PI5P4Ka inh 3, Pol iota inh inconclusive, POLK inh -10% and WRN inhibitor -17%.
CN1CCN(C2=Nc3cc(Cl)ccc3Nc3ccccc32)CC1 was read as POLH inh -12%, POLB inh inconclusive, PI5P4Ka inh 11, Pol iota inh 79µM*!, POLK inh -6%[60.1 µM] and WRN inhibitor -6%.
For O=C(NC1(C(F)(F)F)Oc2ccc(Cl)cc2O1)N1CCC2(CC1)OCCO2 (stereo not given) the results were POLH inh -14%, POLB inh 14µM*, PI5P4Ka inh -2, Pol iota inh 13%, POLK inh 0% and WRN inhibitor -3%.
`Cc1ccc(-n2c(O)c(C=NCc3ccco3)c(=O)[nH]c2=S)cc1C` gave POLH inh inconclusive, POLB inh inconclusive, PI5P4Ka inh -25, Pol iota inh 20µM*, POLK inh 40µM* and WRN inhibitor inconclusive.
Screening C[C@@H]1OC(=O)[C@H]2C[C@H]3CCCC[C@@H]3[C@@H](/C=C/[C@H]3CCC[C@H](C)N3C)[C@@H]12 returned POLK inh 5%[19.4 µM].
Screening COCCCn1c(N)c(C(=O)Nc2ccccc2)c2nc3ccccc3nc21 returned POLH inh -18%, POLB inh 4%, PI5P4Ka inh 42, Pol iota inh 14µM*, POLK inh -5% and WRN inhibitor -19%.
`CCCc1cc(=O)oc2cc(OCc3ccc(C(=O)O)o3)ccc12` gave POLH inh inconclusive, POLB inh 71µM*, PI5P4Ka inh -8, Pol iota inh 113%, POLK inh -16% and WRN inhibitor -3%[11.6 µM].
`CC[C@@]1(O)CC(O)c2c(cc3c(c2O)C(=O)c2c(O)ccc(O)c2C3=O)C1C(=O)OC` (stereo not given in full) gave POLK inh 25µM*.
For C=CCC1C(=O)NC(=S)NC1=O the results were POLH inh 1%, POLB inh 7%, PI5P4Ka inh -63*, Pol iota inh 49%, POLK inh -2% and WRN inhibitor inconclusive.
`C#CCN(C)[C@H](C)Cc1ccccc1` gave POLH inh -11%, POLB inh -29%, PI5P4Ka inh 6, Pol iota inh 79µM*, POLK inh -7% and WRN inhibitor 2%[11.6 µM].
